PubChem BioAssay (NCATS)
Inconclusive results are not listed. Active and inactive are the calls of the source. Calls follow the shape of the dose curve; as a rule, active = well fitted cell-killing curve with a large enough effect; inconclusive = small, poorly fitted or top-dose-only effect, or effect the other way; inactive = flat fitted curve, though single readings scatter.

assay: MultiTox-Fluor Cytotoxicity Assay - LYMP1-001 - Dead Cells (AID 946); details: LYMP1-001 lymphoblastoid cells, dead-cell protease fluorescence; series mostly up to 92.2 µM
Procedure, shortened: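 LYMP1-001 lymphoblastoid cells (2500/well) treated 16 h at 37 C. Dead-cell protease cleavage of bis-AAF-R110 read at Ex/Em 485/520. Normalized to DMSO and 15 uM tetraoctylammonium bromide; AC50 from Hill fits.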

Compound	outcome
CC(C#N)CCC#N (stereo unspecified)	inactive
Nc1cc(Cl)ccc1Cl	inactive
Nc1cccc(Cl)c1	inactive
ClCc1ccccc1	inactive
CCC/C=N/O	inactive
COc1c(C(C)(C)C)cc([N+](=O)[O-])c(C)c1[N+](=O)[O-]	inactive
O=S(=O)(Cl)c1ccccc1	inactive
C=CCOCC1CO1 (stereo unspecified)	inactive
c1ccoc1	inactive
Clc1ccccc1	inactive
ClC(Cl)(Cl)C(Cl)(Cl)Cl	inactive
CCOC(=O)C1OC1(C)c1ccccc1 (stereo unspecified)	inactive
C/C=C/CC#N	inactive
ClC(Cl)C(Cl)Cl	inactive
C=CCCl	inactive
Oc1c(Cl)cccc1Cl	inactive
Brc1cccc(-c2ccccc2)c1	inactive
C=CCO	inactive

Compound	outcome
OCCCCO	inactive
BrCCc1ccccc1	inactive
Cc1ccccc1[N+](=O)[O-]	inactive
CCCCOC(=O)c1ccccc1N	inactive
Clc1cc(Cl)c(Cl)c(Cl)c1	inactive
Cc1ccc(N)c(C)c1	inactive
C1CC2OC2CC1C1CO1 (stereo unspecified)	inactive
CN(C)C(=O)Cl	inactive
CC(=O)NNc1ccccc1	inactive
Cc1ccc(N=C=O)cc1N=C=O	inactive
O=C(Cl)OCc1ccccc1	inactive
C=CC(=O)OC	inactive
OCC(Cl)CCl (stereo unspecified)	inactive
CC(C)CON=O	inactive
CC[N+](=O)[O-]	inactive
CC(C)(Cl)[N+](=O)[O-]	inactive
C[N+](=O)[O-]	inactive
ClCC(Br)CBr (stereo unspecified)	inactive
